# Experimental data published in the OligoGym collection.
# Target: UST
# Experiment: pooled miR-30 sensor sort-seq; sequence = guide strand
# Conditions: shRNA
# Note: reference of the scale not given here.
row,Sequence,sensor-assay potency score (higher = more potent)
1,TTCAAGAATACACTCATTGATA,-0.731
2,TAAAACTCGTACTCGTATCTCA,0.226
3,ATCCTGTTCTTCATCGTCGATT,-1.53
4,TTGTACACCACCTGGCTTGGGA,-0.187
5,TTGAGGAAATGAACATGTCGAG,-0.72
6,TACTCGTATCTCATCCGCTGGT,-0.000159
7,TTCATTTTTAGTAAGCCTGGTT,0.157
8,TTGTTGTGAATGTCTGATGTGA,-0.387
9,TACCCTGTTGTACACCACCTGG,-1.05
10,AAATAGTTGGATAAGAACCGGT,-0.125

# Target: UTP18
# Experiment: as above
# Conditions: shRNA
row,Sequence,sensor-assay potency score (higher = more potent)
1,TTTTCCGCTTAGTAGTCTCTGC,-0.432
2,TTTATGAGCAAGAAGGACCCAT,0.234
3,ATTAGCACTAAAACAAGCCTTA,0.102
4,TTAATCCATATAAACTGCCTTC,-0.603
5,TTCATCTTCAAGATTCCTCTTG,0.439
6,TTTGCAACAAATCATCTTCATC,-0.536
7,TTTCTTGGAGACAAGAATCTTG,-0.491
8,TTTTTCATCATATCCTTCCGAA,0.00107
9,TTCATCTTCTTCATCCACCCAA,0.245
10,TTCACTAGCATTTTTCATCATA,-0.646
11,TAGTGATACAGCATTATCTAAT,-1.01
12,TAGACATAAAGAACCTTGCTGT,0.607

# Target: UTP3
# Experiment: as above
# Conditions: shRNA
row,Sequence,sensor-assay potency score (higher = more potent)
1,TTGATAGGTAATAGCTCTCTTT,-1.33
2,TTTACGAACTTCACGAACCTGG,-0.0211
3,TTCGTCGTCCTCATCGTCCATA,-0.923
4,TAAGTGTCAACAGATGACGAAT,-1.16
5,TTTCTCTTTAGCTTTTGCCTGT,0.173
6,TGAAACTTTAGCCAAATCCTTC,-1.04
7,TTTCGGTAGGTAACAAGCCTTT,-1.19
8,TTTCACTGAAACTTTAGCCAAA,-0.944
9,ATCATCTCCATTTTCGTCGGTG,-0.329
10,TATAGTACTTCAGTTTTGCTTT,-0.531
11,TTTCTTTACAGCATCATCCTTA,0.221
12,TATTTCTTTATAGTACTTCAGT,-0.591

# Target: UTS2D
# Experiment: as above
# Conditions: shRNA
row,Sequence,sensor-assay potency score (higher = more potent)
1,TTTTAGCTTTTCCAGCTGGTTA,-0.983
2,ATTTTTATTCAGTAGAGCCAGC,-1.2
3,TAGGAGTCCAAAGCAAACAGTG,-0.558
4,TTGTATATTTTTTATCTGGAAA,-1.16
5,TAAGATATGGTCGTCCATGCAC,-0.532
6,TTAGGAGTCCAAAGCAAACAGT,-1.23
